The text below walks through data of PubChem BioAssay (Tox21).

Test [1] concerns the target Estrogen receptor (Homo sapiens) (UniProt P03372). Put plainly: qHTS assay to identify small molecule antagonists of the estrogen receptor alpha (ER-alpha) signaling pathway using the BG1 cell line in the presence of 0.1 nM 17-beta-estradiol (AID 1259244). Also: nearly all actives have a fitted effect of over 50% in size. The gist of the method:
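Quantitative high-throughput screen in VM7Luc4E2 cells: compound plus 0.1 nM E2 (final), 22 h, 37C, 5% CO2; ONE-Glo added, 30 min room temperature, luminescence measured.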
Background: qHTS replaces the single test concentration by a dilution series.

Test [2] in a line: qHTS assay to identify small molecule HDAC inhibitors (AID 1259364). Also: top concentration of the series differs between compounds; nearly all actives have a fitted effect of over 45% in size. The gist of the method: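 Endogenous HDAC class I/II activity was measured in wild-type HCT-116 cells by HDAC-Glo luminescence after 2 h compound treatment.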
The nature of test [3]: qHTS assay to identify small molecule HDAC inhibitors - cell viability counter screen (AID 1259365). Also: series mostly up to about 92 µM; nearly all actives have a fitted effect of over 50% in size. The gist of the method:
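Following a 2hr exposure of overnight-plated wild-type HCT-116 cells to DMSO-delivered compounds, CellTiter-Glo was added and luminescence recorded after 30min at room temperature.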

Test [4] is described as follows: qHTS assay to identify small molecule agonists of the sonic hedgehog signaling (Shh) pathway - cell viability counter screen (AID 1259366). Also: nearly all actives have a fitted effect of over 50% in size. A digest of the protocol:
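After a 4hr attachment at 37C, NIH/3T3 cells bearing an integrated Gli1-driven luciferase reporter were dosed with compounds. Treatment lasted 24hr, with the final hour including CellTiter-Fluor for a fluorescence viability measurement.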

Test [5] can be described thus: qHTS assay to identify small molecule antagonists of the sonic hedgehog signaling (Shh) pathway - cell viability counter screen (AID 1259367). Also: nearly all actives have a fitted effect of over 55% in size. The gist of the method: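 Seed 3T3 Gli1-Luc cells at 2,000 per well; incubate 4 hr; add compound in DMSO, then conditioned medium; incubate at 37C with 5% CO2; add CellTiter-Fluor after 23 hr; read fluorescence 1 hr later.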

A short description of test [6]: qHTS assay to identify small molecule agonists of the sonic hedgehog signaling (Shh) pathway (AID 1259368; calls by dose curve;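 also: NIH/3T3-derived 3T3Gli1-Luc cells carrying a stable Gli1-driven firefly luciferase reporter; series mostly up to about 92 µM; nearly all actives have a fitted effect of over 15% in size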). A digest of the protocol: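 Luminescent signal was taken as a measure of Gli1-controlled luciferase expression in stably transfected NIH/3T3-derived cells that had been treated for 24 hr with compounds delivered in DMSO.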
Test [7] has as its target Estrogen receptor beta (Homo sapiens) (UniProt Q92731). Put plainly: qHTS assay to identify small molecule agonists of the estrogen receptor beta (ER-beta) signaling pathway (AID 1259377; active = well fitted activation curve with a large enough effect in the signal ratio in the repeat runs, not every such curve was filed as active; the % refers to the signal ratio). The gist of the method: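 In HEK293T cells bearing a UAS-beta-lactamase reporter under ER-beta control, DMSO-delivered compounds were incubated for 16 hr at 37C. Activity was detected as fluorescence 2 hours after LiveBLAzer B/G FRET substrate addition.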

Test [8] shares this target. Put plainly: qHTS assay to identify small molecule antagonists of the estrogen receptor beta (ER-beta) signaling pathway (AID 1259378; active = well fitted inhibition curve with a large enough effect in the signal ratio in the repeat runs, not every such curve was filed as active; the % refers to the signal ratio). A digest of the protocol: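 ER-beta-UAS-bla HEK293T cells in 2% charcoal-stripped FBS medium treated with compound plus 1nM final 17-beta-estradiol for 16 hr at 37C. Beta-lactamase reporter read by FRET substrate fluorescence after 2 hours at room temperature.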

Test [9] can be described thus: qHTS assay to identify small molecule agonists of the androgen receptor (AR) signaling pathway in the presence of an antagonist - cell viability counter screen (AID 1259379).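 Also: MDA-kb2 human breast cancer cells carrying an MMTV luciferase reporter; series mostly up to about 92 µM; nearly all actives have a fitted effect of over 25% in size.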 The gist of the method:
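In MDA-kb2 cells (human breast carcinoma, MMTV-luciferase), compounds at 15 concentrations plus 3.0uM nilutamide; 16 hr, 37C, 0% CO2; CellTiter-Fluor fluorescence read for viability.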

Test [10] can be described thus: qHTS assay to identify small molecule agonists of the estrogen receptor beta (ER-beta) signaling pathway - cell viability counter screen (AID 1259380). Also: nearly all actives have a fitted effect of over 30% in size. The gist of the method: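 Viability of ER-beta-UAS-bla HEK293T cells was determined by CellTiter-Glo luminescence following 16 hr treatment with test compounds at 37C.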
The nature of test [11]: qHTS assay to identify small molecule antagonists of the estrogen receptor beta (ER-beta) signaling pathway - cell viability counter screen (AID 1259382). Also: series mostly up to about 92 µM; nearly all actives have a fitted effect of over 55% in size. A digest of the protocol:
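Tox21 10K library tested in qHTS format on ER-beta-bla HEK293T cells stimulated with 1nM E2; 16 hr treatment at 37C. Same-well CellTiter-Glo luminescence served as the cell viability measure.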

Test [12] addresses Estrogen receptor (Homo sapiens) (UniProt P03372). As to the kind of experiment: qHTS assay to identify small molecule agonists of the estrogen receptor alpha (ER-alpha) signaling pathway in the presence of an antagonist (AID 1259383; calls by dose curve; also: top concentration of the series differs between compounds; nearly all actives have a fitted effect of over 15% in size). A digest of the protocol: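 In VM7Luc4E2 cells, 4,000 per well, compounds at 15 concentrations were co-incubated 22hr at 37C with 10.0nM final ICI-182,780. Luminescence from the stably transfected 4×ERE-luciferase reporter was recorded 30min after ONE-Glo addition.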

Test [13] in a line: qHTS assay to identify small molecule agonists or antagonists of the thyroid stimulating hormone receptor (TSHR) signaling pathway - wild type cell line counter screen (AID 1259384; calls by dose curve). The gist of the method: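 Wild-type Hek293 cells, 800/well, 18 h at 37C, then compound with Ro20-1724 for 30 min RT. cAMP by HTRF (cAMP-d2/anti-cAMP cryptate), 1 h RT, fluorescence read. 15 concentrations, triplicates.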

The target of test [14] is Thyrotropin receptor (Homo sapiens) (UniProt P16473). Put plainly: qHTS assay to identify small molecule antagonists of the thyroid stimulating hormone receptor (TSHR) signaling pathway (AID 1259385; calls by dose curve; also: nearly all actives have a fitted effect of over 20% in size). The gist of the method: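 TSHR-HEK293 cells (800/well) plated 18 h, then compounds with Ro20-1724 and TSH at 1.5 ng/mL final, 30 min at room temperature. cAMP quantified by HTRF (cAMP-d2/anti-cAMP-cryptate, 1 h); 15 concentrations in triplicate.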
Chain of Thyrotropin receptor (Homo sapiens) (P16473 whole entry, looked up): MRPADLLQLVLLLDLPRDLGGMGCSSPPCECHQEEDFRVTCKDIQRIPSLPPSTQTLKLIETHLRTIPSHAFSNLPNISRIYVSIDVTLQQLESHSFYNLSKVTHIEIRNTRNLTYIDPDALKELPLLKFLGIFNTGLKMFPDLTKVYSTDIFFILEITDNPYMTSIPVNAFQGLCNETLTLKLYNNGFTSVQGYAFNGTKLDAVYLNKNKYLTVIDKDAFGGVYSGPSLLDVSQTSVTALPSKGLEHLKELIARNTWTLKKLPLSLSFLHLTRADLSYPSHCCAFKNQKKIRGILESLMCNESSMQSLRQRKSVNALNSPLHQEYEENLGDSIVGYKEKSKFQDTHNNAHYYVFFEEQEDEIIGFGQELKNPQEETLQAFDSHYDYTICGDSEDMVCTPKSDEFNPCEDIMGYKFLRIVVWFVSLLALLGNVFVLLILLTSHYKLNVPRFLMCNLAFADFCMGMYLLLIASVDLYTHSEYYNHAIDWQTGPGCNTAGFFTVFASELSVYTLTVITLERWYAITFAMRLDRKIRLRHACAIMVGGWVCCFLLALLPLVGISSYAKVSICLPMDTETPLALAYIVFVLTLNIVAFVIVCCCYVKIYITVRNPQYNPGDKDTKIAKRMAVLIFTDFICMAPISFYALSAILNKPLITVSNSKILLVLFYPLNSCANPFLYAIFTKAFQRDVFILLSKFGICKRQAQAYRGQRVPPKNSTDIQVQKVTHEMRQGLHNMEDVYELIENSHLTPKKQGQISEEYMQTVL

A short description of test [15]: qHTS assay to identify small molecule agonists of the estrogen receptor alpha (ER-alpha) signaling pathway in the presence of an antagonist - cell viability counter screen (AID 1259386).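 Also: series mostly up to about 92 µM; cells exposed to compounds for 22 h at 37 °C before the viability read; nearly all actives have a fitted effect of over 30% in size.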 The gist of the method: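 Fluorescent CellTiter-Fluor viability signal from VM7Luc4E2 cells, with the reagent added during the final hour of a 22hr compound exposure at 37C in the presence of 10.0nM ICI-182,780.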

Test [16] has as its target Progesterone receptor (Homo sapiens) (UniProt P06401). Put plainly: qHTS assay to identify small molecule agonists of the progesterone receptor (PR) signaling pathway (AID 1346784; calls by dose curve; also: nearly all actives have a fitted effect of over 30% in size). The gist of the method: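 Using charcoal-stripped serum (2%) to limit endogenous steroids, PR-UAS-bla HEK 293T cells received compounds for 16 hr at 37C after 6 hr plating; beta-lactamase FRET fluorescence was recorded following 2 hr substrate loading at room temperature.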

Test [17] has the same target. Put plainly: qHTS assay to identify small molecule antagonists of the progesterone receptor (PR) signaling pathway (AID 1346795; active = well fitted inhibition curve with a large enough effect in the signal ratio in the repeat runs, not every such curve was filed as active; the % refers to the signal ratio; also: potency is read from the fitted curve at half-maximal effect). A digest of the protocol: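 Inhibition of R5020-induced (1 nM final) beta-lactamase reporter signal in PR-UAS-bla HEK293T cells was scored by FRET fluorescence after overnight (16 hr) compound treatment.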
The nature of test [18]: qHTS assay to identify small molecule antagonists of the sonic hedgehog signaling (Shh) pathway (AID 1259369; calls by dose curve; also: nearly all actives have a fitted effect of over 45% in size). A digest of the protocol:
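Screening used 3T3Gli1-Luc cells at 2,000 per well, compounds delivered in DMSO, and conditioned medium as agonist stimulus; plates incubated 24hr at 37 C and 5% CO2 before a 30min luciferase step.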

Test [19] addresses Androgen receptor (Homo sapiens) (UniProt P10275). Put plainly: qHTS assay to identify small molecule agonists of the androgen receptor (AR) signaling pathway in the presence of an antagonist (AID 1259381; calls by dose curve; also: nearly all actives have a fitted effect of over 15% in size). A digest of the protocol:
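Here, 15-concentration compound series were pin-transferred onto MDA-kb2 MMTV-luciferase cells already dosed with nilutamide (3.0uM final). After 16hr at 37C, ONE-Glo was added and luminescence read 30min later at room temperature.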

Inconclusive results are not listed. The source made the active and inactive calls. Unless noted, calls follow the shape of the dose curve; as a rule, active = well fitted curve in the direction sought with a large enough effect in the repeat runs; inconclusive = weak or mixed curves; inactive = no such curve, though single readings can be large; an effect the other way counts as inactive or inconclusive.

Chain of Androgen receptor (Homo sapiens) (P10275 whole entry, looked up): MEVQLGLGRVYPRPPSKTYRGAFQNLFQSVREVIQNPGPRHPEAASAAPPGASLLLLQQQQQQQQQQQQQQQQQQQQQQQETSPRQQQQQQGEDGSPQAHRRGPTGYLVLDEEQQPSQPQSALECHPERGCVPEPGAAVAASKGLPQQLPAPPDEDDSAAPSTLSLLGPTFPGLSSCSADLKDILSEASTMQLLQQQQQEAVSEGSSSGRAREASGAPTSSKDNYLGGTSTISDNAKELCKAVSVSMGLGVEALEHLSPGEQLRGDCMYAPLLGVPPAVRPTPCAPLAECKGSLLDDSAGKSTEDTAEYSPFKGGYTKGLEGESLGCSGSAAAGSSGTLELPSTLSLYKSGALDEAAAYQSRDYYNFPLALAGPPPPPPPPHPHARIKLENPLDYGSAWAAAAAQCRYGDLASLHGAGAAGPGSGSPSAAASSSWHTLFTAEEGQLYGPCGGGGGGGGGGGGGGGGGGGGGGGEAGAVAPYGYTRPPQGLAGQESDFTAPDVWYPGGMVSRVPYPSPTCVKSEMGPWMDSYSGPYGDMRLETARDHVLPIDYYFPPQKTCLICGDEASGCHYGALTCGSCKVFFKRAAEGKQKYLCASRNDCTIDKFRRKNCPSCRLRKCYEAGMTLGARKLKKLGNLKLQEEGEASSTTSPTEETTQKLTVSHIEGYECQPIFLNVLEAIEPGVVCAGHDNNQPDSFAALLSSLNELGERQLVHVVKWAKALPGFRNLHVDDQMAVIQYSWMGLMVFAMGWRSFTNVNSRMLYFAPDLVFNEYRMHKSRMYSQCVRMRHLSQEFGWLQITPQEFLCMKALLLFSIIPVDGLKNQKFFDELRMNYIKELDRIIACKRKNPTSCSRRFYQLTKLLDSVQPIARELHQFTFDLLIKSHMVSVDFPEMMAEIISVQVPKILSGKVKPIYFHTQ
Chain of Estrogen receptor (Homo sapiens) (P03372 whole entry, looked up): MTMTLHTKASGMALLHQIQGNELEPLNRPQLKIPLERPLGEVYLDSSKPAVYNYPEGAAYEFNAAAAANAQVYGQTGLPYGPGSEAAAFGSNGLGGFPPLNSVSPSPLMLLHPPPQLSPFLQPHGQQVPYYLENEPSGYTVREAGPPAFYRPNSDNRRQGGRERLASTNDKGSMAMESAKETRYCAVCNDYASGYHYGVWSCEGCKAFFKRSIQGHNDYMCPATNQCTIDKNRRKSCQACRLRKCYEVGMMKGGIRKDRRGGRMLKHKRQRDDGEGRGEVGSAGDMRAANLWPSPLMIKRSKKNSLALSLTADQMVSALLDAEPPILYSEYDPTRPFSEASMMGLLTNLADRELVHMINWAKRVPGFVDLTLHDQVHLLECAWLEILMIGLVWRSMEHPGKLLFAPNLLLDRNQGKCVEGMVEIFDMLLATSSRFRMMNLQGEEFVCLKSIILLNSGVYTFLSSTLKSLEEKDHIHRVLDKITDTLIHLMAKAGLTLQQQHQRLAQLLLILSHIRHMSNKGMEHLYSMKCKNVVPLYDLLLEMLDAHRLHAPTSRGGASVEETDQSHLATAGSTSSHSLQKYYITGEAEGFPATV
Chain of Estrogen receptor beta (Homo sapiens) (Q92731 whole entry, looked up): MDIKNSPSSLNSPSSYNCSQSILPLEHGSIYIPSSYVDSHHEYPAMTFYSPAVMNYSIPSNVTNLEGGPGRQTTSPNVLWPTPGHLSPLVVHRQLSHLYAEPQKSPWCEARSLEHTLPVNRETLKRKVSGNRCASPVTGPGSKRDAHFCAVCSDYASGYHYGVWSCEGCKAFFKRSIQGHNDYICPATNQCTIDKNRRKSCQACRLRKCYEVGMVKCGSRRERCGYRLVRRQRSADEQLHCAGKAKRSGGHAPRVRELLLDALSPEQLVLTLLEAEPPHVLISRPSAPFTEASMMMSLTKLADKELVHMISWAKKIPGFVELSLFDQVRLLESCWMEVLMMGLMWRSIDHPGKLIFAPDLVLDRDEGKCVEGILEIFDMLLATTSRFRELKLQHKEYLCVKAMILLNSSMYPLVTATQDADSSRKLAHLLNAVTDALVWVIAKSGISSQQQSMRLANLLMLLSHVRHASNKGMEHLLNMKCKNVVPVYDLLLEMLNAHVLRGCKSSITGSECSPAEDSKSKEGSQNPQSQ
Chain of Progesterone receptor (Homo sapiens) (P06401 whole entry, looked up): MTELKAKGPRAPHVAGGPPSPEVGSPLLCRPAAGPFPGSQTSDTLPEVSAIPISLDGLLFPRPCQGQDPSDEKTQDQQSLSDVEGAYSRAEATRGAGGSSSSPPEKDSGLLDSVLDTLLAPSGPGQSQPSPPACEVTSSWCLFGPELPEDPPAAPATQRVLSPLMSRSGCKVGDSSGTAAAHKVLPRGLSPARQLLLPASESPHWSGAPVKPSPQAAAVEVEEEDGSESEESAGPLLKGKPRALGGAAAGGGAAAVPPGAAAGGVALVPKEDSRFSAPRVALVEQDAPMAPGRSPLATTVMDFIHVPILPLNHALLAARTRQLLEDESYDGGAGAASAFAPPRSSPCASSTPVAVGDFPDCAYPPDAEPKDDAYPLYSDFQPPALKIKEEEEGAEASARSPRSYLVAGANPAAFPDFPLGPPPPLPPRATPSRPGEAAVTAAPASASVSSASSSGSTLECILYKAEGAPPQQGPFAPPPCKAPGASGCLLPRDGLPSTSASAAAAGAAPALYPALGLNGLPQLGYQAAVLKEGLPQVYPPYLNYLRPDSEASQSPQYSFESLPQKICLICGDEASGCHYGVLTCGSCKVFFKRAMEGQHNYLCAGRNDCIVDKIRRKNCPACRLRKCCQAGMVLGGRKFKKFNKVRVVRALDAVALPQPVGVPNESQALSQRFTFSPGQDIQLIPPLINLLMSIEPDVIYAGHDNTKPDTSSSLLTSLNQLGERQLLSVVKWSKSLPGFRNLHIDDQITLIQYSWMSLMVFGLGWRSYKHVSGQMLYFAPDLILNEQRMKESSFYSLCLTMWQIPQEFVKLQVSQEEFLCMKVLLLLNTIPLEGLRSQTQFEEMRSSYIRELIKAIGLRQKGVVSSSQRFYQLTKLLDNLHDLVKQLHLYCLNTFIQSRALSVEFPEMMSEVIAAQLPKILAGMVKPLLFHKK

On to `CC(C)(C)OOC(C)(C)C`, for which the Potency result in test [1], in [2], in [4], in [5], in test [7] and in test [10] was “inactive” in each case. The Potency result in test [11], in [12], in test [14] and in [17] was “inactive” in each case. The call in [3], in test [6], in [8], in test [9], in test [13] and in test [15] was inactive. In addition, the outcome in [16] was inactive.
`CCC12COCN1COC2`: the Potency result in test [1], in [2], in test [4], in [5], in test [18] and in test [10] was “inactive” in each case. Moreover, the Potency result in test [11], in test [12], in test [14] and in [17] was “inactive” each time. Further, the outcome in [3], in [6], in test [9], in test [13], in test [15] and in test [16] was inactive.
Take `c1ccc(-c2ccccc2)cc1`: the Potency entry in test [1], in [2], in test [4], in [5], in test [7] and in [10] was “inactive” each time. The Potency result in test [11], in test [12] and in test [14] was “inactive” in each case. The result in [3], in [6], in test [8], in [9], in [19] and in [13] was inactive. The result in test [15] and in [16] was inactive.
Take `CCN(CC)c1ccccc1`: the Potency result in [1], in test [2], in test [4], in test [5], in [7] and in [10] was “inactive” in each case. Further, the Potency result in test [11], in test [12] and in [17] was “inactive” each time. In addition, the outcome in [3], in [6], in [8], in [9], in test [19] and in [15] was inactive. Further, the compound was classed as inactive in test [16].
In the case of `CCC[CH2][Sn]([Cl])([Cl])[Cl]`, the Potency entry in [1], in test [2], in test [4], in test [5], in test [18] and in [10] was “inactive” each time. The Potency result in test [11], in test [12], in test [14] and in test [17] was “inactive” each time. The compound was called inactive in test [3], in [6], in test [9], in [13], in test [15] and in [16].
As for `CCNc1nc(NC(C)(C)C)nc(SC)n1`, the Potency result in test [1], in test [2], in test [4], in test [5], in [7] and in test [10] was “inactive” in each case. The Potency entry in test [11], in [12] and in test [14] was “inactive” each time. The compound was classed as inactive in [3], in test [6], in test [8], in test [9], in [13] and in test [15]. Moreover, the compound was called inactive in test [16]. For the same compound, in test [17], the Potency was 47.9 µM (active).
Consider `CN(N=O)c1ccccc1`, for which the Potency entry in test [1], in test [2], in test [4], in [5], in [7] and in [10] was “inactive” in each case. In addition, the Potency result in test [11], in test [12], in test [14] and in [17] was “inactive” in each case. In addition, the result in test [3], in test [6], in test [8], in test [9], in test [13] and in test [15] was inactive. In addition, in test [16], the compound was classed as inactive.
For `ClCc1cccnc1`, the Potency result in test [1], in test [2], in [4], in test [5], in [18] and in [10] was “inactive” each time. Further, the Potency entry in [11], in [12], in [14] and in test [17] was “inactive” in each case. The compound was called inactive in test [3], in [6], in test [9], in test [13], in [15] and in [16].
